Data from PubChem BioAssay AID1159580 (chemical genetic matrix, 2015).
“And” between values parts separate entries of the source, which are not always exact repeats. Equal entries are not always repeated. Among all 5,500 compounds or so, about 2,000 (36%) were called active. Roughly 18% stayed inconclusive and do not appear here. Rule as the data show it: active = normalized growth mostly below about 0.91 (no sharp cut-off); inconclusive = no clear call, values can overlap the other calls; inactive = mostly above about 0.92. Some of the results follow.

Test: chemical genetic growth profiling, strain panel (AID 1159580);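 also: tested at 20 µM; growth read once vehicle control cultures reached saturation at 30 °C; 1 = growth at the plate median or of vehicle wells; lower values mean less growth of the strain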
Details: S. cerevisiae deletion strains, growth OD

Measured: normalized growth

COCCOC(=O)C1=C(C)NC(C)=C(C(=O)OC(C)C)C1c1cccc([N+](=O)[O-])c1 (stereo not given)
inactive: locus YAL013W, strain DEP1, hits give low values 1.01 | locus YAL021C, strain ccr4, hits give low values 1.04 | locus YAL026C, strain drs2, hits give low values 1.02 | locus YAL030W, strain snc1, hits give low values 1.02 | locus YAL040C, strain CLN3, hits give low values 1 | locus YBL061C, strain skt5, hits give low values 1.02 | locus YBR009C, strain hhf1, hits give low values 0.988 | locus YBR021W, strain FUR4, hits give low values 1.01 | locus YBR023C, strain chs3, hits give low values 1.02 | locus YBR171W, strain sec66, hits give low values 1.02 | locus YBR229C, strain ROT2, hits give low values 0.999 | locus YBR231C, strain swc5, hits give low values 0.996 | locus YBR279W, strain paf1, hits give low values 0.992 | locus YCL011C, strain gbp2, hits give low values 1.02 | locus YCL016C, strain dcc1, hits give low values 1.01 | locus YCL029C, strain bik1, hits give low values 1.02 | locus YCL061C, strain MRC1 (second series), hits give low values 1.01 | locus YCL069W, strain vba3, hits give low values 1.02 | locus YCR088W, strain abp1, hits give low values 1.01 | locus YDL005C, strain med2, hits give low values 1.01 | locus YDL035C, strain GPR1, hits give low values 1.01 | locus YDL040C, strain nat1, hits give low values 0.999 | locus YDL074C, strain BRE1, hits give low values 0.996 | locus YDL101C, strain DUN1, hits give low values 1.01 | locus YDL134C, strain PPH21, hits give low values 1.01 | locus YDL185W, strain tfp1, hits give low values 1.02 | locus YDL192W, strain arf1, hits give low values 1.02 | locus YDR001C, strain nth1, hits give low values 1.01 | locus YDR069C, strain doa4, hits give low values 0.982 | locus YDR101C, strain arx1, hits give low values 1.01 | locus YDR137W, strain rgp1, hits give low values 0.925 | locus YDR150W, strain NUM1, hits give low values 1.01 and 0.999 | locus YDR159W, strain sac3, hits give low values 0.967 | locus YDR162C, strain NBP2, hits give low values 0.992 | locus YDR195W, strain ref2 1.01 | locus YDR297W, strain sur2, hits give low values 1.01 | locus YDR318W, strain mcm21, hits give low values 1.01 | locus YDR334W, strain swr1, hits give low values 1 | locus YDR335W, strain msn5, hits give low values 1.01 | locus YDR363W, strain ESC2, hits give low values 1.01 | locus YDR388W, hits give low values 1.01 | locus YDR392W, strain spt3, hits give low values 0.977 | locus YDR502C, strain sam2, hits give low values 1 | locus YEL003W, strain gim4, hits give low values 1.01 | locus YEL037C, strain rad23, hits give low values 1.01 | locus YEL061C, strain CIN8 (second series), hits give low values 1 | locus YEL061C, strain CIN8, hits give low values 1 | locus YER002W, strain NOP16, hits give low values 0.993 | locus YER015W, strain faa2, hits give low values 1.01 | locus YER016W, strain bim1, hits give low values 0.989 | locus YER110C, hits give low values 1.02 | locus YER111C, strain swi4, hits give low values 1.02 | locus YER155C, strain BEM2 (second series), hits give low values 1.03 | locus YER155C, strain BEM2, hits give low values 1.02 | locus YER167W, strain BCK2, hits give low values 1.01 | locus YFR010W, strain ubp6, hits give low values 1.01 | locus YGL078C, strain dbp3, hits give low values 1.01 | locus YGL086W, strain mad1, hits give low values 0.992 | locus YGL167C, strain pmr1, hits give low values 1 | locus YGL173C, strain kem1, hits give low values 1.01 | locus YGL227W, strain vid30, hits give low values 1.03 | locus YGL240W, strain doc1, hits give low values 0.984 | locus YGL248W, strain PDE1, hits give low values 1 | locus YGL253W, strain hxk2, hits give low values 1.01 | locus YGR078C, strain PAC10, hits give low values 1 and 0.918 | locus YGR135W, strain pre9, hits give low values 0.997 | locus YGR229C, strain SMI1, hits give low values 1 | locus YGR252W, strain gcn5, hits give low values 0.961 | locus YHR013C, strain ard1, hits give low values 1.02 | locus YHR027C, strain rpn1, hits give low values 1.01 | locus YHR030C, strain SLT2, hits give low values 1.01 and 0.955 | locus YHR079C, strain IRE1 (second series), hits give low values 1 | locus YHR079C, strain IRE1, hits give low values 0.95 | locus YHR094C, strain hxt1, hits give low values 1.01 | locus YHR129C, strain ARP1, hits give low values 0.999 | locus YHR142W, strain chs7, hits give low values 1.04 | locus YHR200W, strain rpn10, hits give low values 1.02 | locus YIL066C, strain RNR3, hits give low values 1.01 | locus YIL073C, strain SPO22, hits give low values 1.04 | locus YIL125W, strain kgd1, hits give low values 1.01 | locus YIR030C, strain dcg1, hits give low values 1.01 | locus YJL092W, strain hpr5, hits give low values 1.02 | locus YJL095W, strain BCK1 (second series), hits give low values 1.02 | locus YJL095W, strain BCK1, hits give low values 1 and 0.972 | locus YJL115W, strain asf1, hits give low values 1.02 | locus YJL129C, strain trk1, hits give low values 0.987 | locus YJL134W, strain LCB3, hits give low values 1.01 | locus YJL154C, strain vps35, hits give low values 1 | locus YJL164C, strain tpk1, hits give low values 1.02 | locus YJL166W, strain qcr8, hits give low values 1.02 | locus YJL168C, strain set2, hits give low values 1.01 | locus YJL187C, strain SWE1 (second series), hits give low values 1 | locus YJL187C, strain SWE1, hits give low values 1.01 | locus YJR043C, strain POL32, hits give low values 0.999 | locus YJR066W, strain TOR1, hits give low values 0.946
